Bioassay records deposited in PubChem BioAssay by several laboratories.
Mdm2-MdmX inh = inhibitors of human Mdm2-MdmX association, primary screen, cell-based, luminescence, split luciferase, SaOS-2, uHTS | AID 485346, 2010 | 330,000 compounds, 3% hits | SaOS-2 split-luciferase Mdm2/MdmX complementation | Protein Mdm4 (Homo sapiens) + E3 ubiquitin-protein ligase Mdm2 (Homo sapiens), … | inhibition, % at 8 µM;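 active means inhibition of at least 50% at 8 µM in the primary screen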
Target sequence (O15151 whole entry, looked up): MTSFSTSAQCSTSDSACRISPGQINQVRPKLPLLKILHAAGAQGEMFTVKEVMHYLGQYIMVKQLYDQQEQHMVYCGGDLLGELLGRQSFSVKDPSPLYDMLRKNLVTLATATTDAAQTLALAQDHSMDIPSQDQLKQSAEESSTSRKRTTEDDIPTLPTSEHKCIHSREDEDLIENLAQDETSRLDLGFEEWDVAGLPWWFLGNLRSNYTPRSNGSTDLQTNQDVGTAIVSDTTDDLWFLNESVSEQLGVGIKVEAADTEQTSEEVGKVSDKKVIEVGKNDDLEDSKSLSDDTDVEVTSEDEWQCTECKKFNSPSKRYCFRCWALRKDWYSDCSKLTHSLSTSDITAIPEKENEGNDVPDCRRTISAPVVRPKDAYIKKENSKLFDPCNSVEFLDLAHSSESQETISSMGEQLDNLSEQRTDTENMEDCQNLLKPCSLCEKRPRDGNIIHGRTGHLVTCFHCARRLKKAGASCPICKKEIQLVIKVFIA
Target sequence (Q00987 whole entry, looked up): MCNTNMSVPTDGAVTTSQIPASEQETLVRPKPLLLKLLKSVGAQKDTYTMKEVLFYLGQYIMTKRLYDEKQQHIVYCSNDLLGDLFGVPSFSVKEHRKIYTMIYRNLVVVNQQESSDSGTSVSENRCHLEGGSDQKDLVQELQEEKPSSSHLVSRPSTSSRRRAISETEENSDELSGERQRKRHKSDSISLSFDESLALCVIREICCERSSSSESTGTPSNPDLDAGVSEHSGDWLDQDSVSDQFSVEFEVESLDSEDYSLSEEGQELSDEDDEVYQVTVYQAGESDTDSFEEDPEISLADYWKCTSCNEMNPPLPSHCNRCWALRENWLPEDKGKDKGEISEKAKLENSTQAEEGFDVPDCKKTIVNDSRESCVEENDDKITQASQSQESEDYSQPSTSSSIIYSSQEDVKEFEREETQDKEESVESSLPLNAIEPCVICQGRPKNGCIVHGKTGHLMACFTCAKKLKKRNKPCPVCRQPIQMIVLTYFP
CF NFkB inh = inhibitors of PAF-induced NF-kB signaling, primary screen, cell-based, GFP fluorescence, uHTS | KKLEB NF-kB-GFP reporter, GFP fluorescence overnight | inhibition, % at 5 µM | 360,000 compounds, 0.86% hits;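 active means at least 50% inhibition at 5 µM, scaled per plate between neutral and stimulator controls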;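 further: PAF is a Pseudomonas aeruginosa culture filtrate used as stimulus; plate controls were PAF-stimulated DMSO wells for no effect and unstimulated DMSO wells for full effect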
KKLEB cytotox = cytotoxicity in KKLEB CF airway cells, primary screen, cytotoxicity control for CF NF-kB inhibitor project, cell-based, uHTS, fluorescence assay plates. AID 602141, 2011. KKLEB CF airway cells viability, ATPlite luminescence, overnight; hits give low values; cells stimulated with P. aeruginosa culture filtrate. 360,000 compounds, 0.36% hits. activity change (cytotoxicity), % at 5 µM;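 active means corrected activity change at or below -50% at 5 µM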
ABHD5 PLIN5 PPI = ABHD5-PLIN5 interaction inhibitors, primary screen, cell lysate, split luciferase complementation, luminescence; inhibition, % at 4 µM; Perilipin-5 (Homo sapiens) + 1-acylglycerol-3-phosphate O-acyltransferase ABHD5 (Homo …; Split G. princeps luciferase complementation, 4 h; 360,000 compounds, 0.78% hits;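 active means inhibition above the mean inhibition across every tested compound plus 3 SD, cut at about 22% in these data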;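 further: 0% = DMSO only wells and the 100% control is not disclosed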
HIF-2a inh = HIF-2a reporter inhibitors, primary screen, luminescence, 786-0 RCC cells | inhibition, % at 18.8 µM | 360,000 compounds, 0.72% hits | 786-0 RCC cells HIF-2a reporter, luciferase luminescence, overnight | AID 624352, 2012;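 active means inhibition of the luminescence signal of 40% or more relative to plate controls, in a single-dose primary screen at 18.75 µM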
Peg3 prom inh = Peg3 promoter-driven luciferase inhibitors, primary screen, cell-based, HeLa, luciferase luminescence; HeLa PEG-Prom luciferase reporter, overnight; inhibition, % at 20 µM; 360,000 compounds, 1.7% hits;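 active means inhibition of at least 50% at 20 µM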
Mdm2-MdmX conf = Mdm2-MdmX complex disruptors, retested hits, confirmation, luminescence, single concentration; shares compounds with Mdm2-MdmX inh; Mdm2-MdmX binding, luminescent assay; inhibition, % at 8 µM; 10,000 compounds, 55% hits; in the data active means inhibition above about 40%
FLuc counter = full-length luciferase signal inhibition, confirmation, counter-screen for Mdm2/MdmX interaction inhibitor project, cell-based, single concentration, SaOS-2 | shares compounds with Mdm2-MdmX inh | SaOS-2 full-length luciferase counterscreen, luminescence | inhibition, % at 8 µM | 6,200 compounds, 77% hits | AID 504607, 2011;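 active means mean inhibition at 8 µM reaching about 37%, which flags the compound as non-specific, limit read from the data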;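 further: p53-null SaOS-2 cells with luciferase driven by a doxycycline-inducible promoter; compound on cells about two nights before reading with doxycycline added after day one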
Numbers without * were called inactive; . = not tested or not shown. Only some compounds are listed: those with a hit (about 4.6% of all), similar ones and a draw of the others.

SMILES	Mdm2-MdmX inh	CF NFkB inh	KKLEB cytotox	ABHD5 PLIN5 PPI	HIF-2a inh	Peg3 prom inh	Mdm2-MdmX conf	FLuc counter
CCOC(=O)CSC1=NC(=O)/C(=C/c2ccc(OC)cc2)S1	76*	34	-29	-17	74*	102*	53*	32
COc1ccccc1N1CCN(C(=O)c2ccc3nc(-c4ccco4)c(-c4ccco4)nc3c2)CC1	54*	17	-36	13	0	52*	24	.
CCn1ncc(CN2CCCC(C(=O)Nc3cccc(-c4cc5ccccc5[nH]4)c3)C2)c1C (configuration not stated)	59*	17	-11	11	6	45	12	.
Cc1cc(C(=O)COC(=O)c2cccc(NS(C)(=O)=O)c2)c(C)n1CC1CCCO1 (configuration not stated)	70*	15	-17	-3	8	39	74*	97*
C#CCn1cc(CNC[C@H]2O[C@@H](n3cnc4c(=O)[nH]c(N)nc43)[C@H](O)[C@@H]2O)c2ccccc21	.	1	2	3	18	-7	.	.
O=C(Nc1cccc([N+](=O)[O-])c1)Nc1ccc2c(c1)CCC2	72*	27	-9	9	-268	-138	22	.
Cc1cccc(OCC(=O)NC(=S)Nc2ccccc2N2CCOCC2)c1C	73*	13	-22	-2	3	45	15	.
COc1ccc(C(C[N+](=O)[O-])c2c(-c3ccccc3)cc3ccccn23)c(OC)c1 (configuration not stated)	53*	18	-10	41*	-11	4	38	71*
COc1cc2c(cc1NC(=O)CSc1nnc(Cc3cccs3)n1C)oc1ccccc12	21	3	-8	7	-49	-35	.	.
COc1cccc(C(Nc2ccccc2)c2ccc3ccc(C)nc3c2O)c1 (configuration not stated)	.	.	.	1	-98	.	.	.
Cc1sc2nc(CSC(C)C(=O)N(C)CC(=O)Nc3ccccc3C(F)(F)F)[nH]c(=O)c2c1C (configuration not stated)	51*	-13	-3	-8	-3	14	27	.
CCOC(=O)C1CCN(Cc2ccc(O)c3ncccc23)CC1	81*	-1	-5	0	13	3	62*	50*
Cc1cc(C)cc(NC(=O)C(OC(=O)c2cc[n+]([O-])cc2)c2ccccc2)c1 (configuration not stated)	0	-2	5	4	-54	-32	.	.
CCOC(=O)c1c(S(=O)(=O)N2CCCCC2C)c(C)n(C)c1C (configuration not stated)	9	5	-6	-1	4	12	.	.
C/C=C/c1ccc2c(c1)O[C@H](CN(C)C(=O)NC1CCCC1)[C@H](C)CN([C@H](C)CO)S2(=O)=O	.	1	15	8	4	-4	.	.
CCc1nc2ccc(C(=O)N3CCN(C(=O)c4ccco4)CC3)cn2c1N(C)C(=O)c1cccc(OC)c1	.	5	-9	-3	2	-3	.	.
CCOc1ccccc1Nc1nnc(SCC(=O)N(C)C2CCS(=O)(=O)C2)s1 (configuration not stated)	-9	29	-6	-2	4	12	.	.
CCOc1ccc(N=Nc2ccc(O)c3ncccc23)cc1	68*	-38	7	3	7	22	81*	23
Cc1ccc(C)c2sc(NC(=O)c3nc4ccccc4s3)nc12	58*	14	-19	7	3	10	23	.
CCC(C)NC(=O)c1nc2c(nnn2Cc2ccccc2Cl)c(=O)[nH]1 (configuration not stated)	0	-13	4	-1	28	-3	.	.
CCOC(=O)CSc1nc2c(c(=O)[nH]1)C(C)(CC)Cc1ccccc1-2 (configuration not stated)	57*	12	-2	0	9	33	53*	54*
O=C(Cc1n[nH]c(=O)c2ccccc12)OCC(=O)c1ccc2c(c1)OCCO2	55*	-2	-3	3	11	-12	68*	94*
O=C(NCCN1CCN(Cc2ccccc2)CC1)c1ccc(CS(=O)(=O)c2c(Cl)cccc2Cl)o1	.	-1	5	4	5	11	.	.
COC(=O)C[C@@H]1OC[C@H](C(C)C)N1S(=O)(=O)c1ccc(C)cc1	.	.	.	-1	4	.	.	.
O=C1c2ccccc2NC(c2ccc(Br)s2)N1O (configuration not stated)	54*	.	.	.	.	.	62*	44*
SMILES	Mdm2-MdmX inh	CF NFkB inh	KKLEB cytotox	ABHD5 PLIN5 PPI	HIF-2a inh	Peg3 prom inh	Mdm2-MdmX conf	FLuc counter
CC(=O)C1(O)CCC2C3CCC4CC(O)CCC4(C)C3C(=O)CC21C (configuration not stated)	.	-2	3	2	4	2	.	.
CC(C)C[C@H](NC(=O)c1[nH]cnc1C(=O)Nc1ccccc1)C(=O)OC(C)(C)C	57*	23	-6	-9	24	26	15	.
CC(C1=C(CCN(C)C)Cc2ccccc21)c1ccccn1 (configuration not stated)	.	2	5	-6	-3	-21	.	.
O=C(c1cc(-c2cccc(O)c2)on1)N1CCN(C(c2ccccc2)c2ccccc2)CC1	50	29	-13	-4	-32	82*	13	.
Cc1cc(Nc2cccc(F)c2)nc(NCc2ccccc2)n1	66*	26	-20	19	10	29	25	.
C=CCNC(=O)c1ccc(Cn2c(=S)[nH]c3cc4c(cc3c2=O)OCO4)cc1	60*	-2	-15	-1	1	13	11	.
COC(=O)CNC(c1ccccc1)c1cc(Br)ccc1NC(=O)CCN1CCOCC1 (configuration not stated)	24	7	-8	18	19	18	.	.
COc1ccc(C)cc1Nc1n[n+](-c2ccccc2)c(-c2c(OC)ccc3ccccc23)s1	92*	38	-6	17	-26	56*	62*	29
CCC1(O)CCCC2C3CCC4CC(=O)CCC4(C)C3C(=O)CC21C (configuration not stated)	.	-12	7	3	11	0	.	.
CC1(C(=O)NS(=O)(=O)c2ccc(Cl)s2)CCN1C(=O)C1(c2ccccc2)CCCC1 (configuration not stated)	.	-13	-4	-4	13	-17	.	.
O=S(=O)(c1cc(Cl)c(Cl)cc1Cl)N1CCN2CCCC2C1 (configuration not stated)	5	-3	-2	-7	13	11	.	.
